Laboratory results published in PubChem BioAssay AID1159580 (chemical genetic matrix, 2015).
“And” between values parts separate entries of the source, which are not always exact repeats. Equal values may be shown once. About 2,000 (36%) of roughly 5,500 compounds were called active. Not shown: some 18% with an inconclusive outcome. Cut-off read from the data, not from the text of the source: active = normalized growth mostly below about 0.91 (no sharp cut-off); inconclusive = no clear call, values can overlap the other calls; inactive = mostly above about 0.92. This is one part of the list.

Assay: chemical genetic growth profiling, strain panel (AID 1159580);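 note: tested at 20 µM; growth read once vehicle control cultures reached saturation at 30 °C; 1 = growth at the plate median or of vehicle wells; lower values mean less growth of the strain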
Settings: S. cerevisiae deletion strains, growth OD

Measured: normalized growth

CN(C)CCN(Cc1cccs1)c1ccccn1
inactive: locus YAL021C, strain ccr4, stronger effect = lower value 1 | locus YAL026C, strain drs2, stronger effect = lower value 1.01 | locus YAL030W, strain snc1, stronger effect = lower value 1 | locus YAL040C, strain CLN3, stronger effect = lower value 1.02 | locus YBL061C, strain skt5, stronger effect = lower value 1 | locus YBR009C, strain hhf1, stronger effect = lower value 0.996 | locus YBR021W, strain FUR4, stronger effect = lower value 1.01 | locus YBR023C, strain chs3, stronger effect = lower value 1.01 | locus YBR171W, strain sec66, stronger effect = lower value 1.01 | locus YBR229C, strain ROT2, stronger effect = lower value 1 | locus YBR231C, strain swc5, stronger effect = lower value 1.01 | locus YBR279W, strain paf1, stronger effect = lower value 1 | locus YCL011C, strain gbp2, stronger effect = lower value 1.01 | locus YCL016C, strain dcc1, stronger effect = lower value 1.01 | locus YCL029C, strain bik1, stronger effect = lower value 1.02 | locus YCL061C, strain MRC1 (second series), stronger effect = lower value 1.01 | locus YCL061C, strain MRC1, stronger effect = lower value 1.01 | locus YCL069W, strain vba3, stronger effect = lower value 1.01 | locus YCR088W, strain abp1, stronger effect = lower value 1.01 | locus YDL005C, strain med2, stronger effect = lower value 1.01 | locus YDL035C, strain GPR1, stronger effect = lower value 1 | locus YDL040C, strain nat1, stronger effect = lower value 1.01 | locus YDL074C, strain BRE1, stronger effect = lower value 0.974 | locus YDL101C, strain DUN1, stronger effect = lower value 0.99 | locus YDL134C, strain PPH21, stronger effect = lower value 1.02 | locus YDL185W, strain tfp1, stronger effect = lower value 1.02 | locus YDL192W, strain arf1, stronger effect = lower value 1.01 | locus YDR001C, strain nth1, stronger effect = lower value 1.01 | locus YDR069C, strain doa4, stronger effect = lower value 1 | locus YDR101C, strain arx1, stronger effect = lower value 0.957 | locus YDR137W, strain rgp1, stronger effect = lower value 1.03 | locus YDR150W, strain NUM1, stronger effect = lower value 1.02 | locus YDR159W, strain sac3, stronger effect = lower value 1.01 | locus YDR162C, strain NBP2, stronger effect = lower value 1.01 | locus YDR195W, strain ref2 0.999 | locus YDR297W, strain sur2, stronger effect = lower value 0.999 | locus YDR318W, strain mcm21, stronger effect = lower value 1.02 | locus YDR334W, strain swr1, stronger effect = lower value 1.02 | locus YDR335W, strain msn5, stronger effect = lower value 1.01 | locus YDR363W, strain ESC2, stronger effect = lower value 0.986 | locus YDR388W, stronger effect = lower value 1.02 | locus YDR392W, strain spt3, stronger effect = lower value 1.01 | locus YDR502C, strain sam2, stronger effect = lower value 1 | locus YEL003W, strain gim4, stronger effect = lower value 1.01 | locus YEL037C, strain rad23, stronger effect = lower value 1.01 | locus YEL061C, strain CIN8 (second series), stronger effect = lower value 1.01 | locus YEL061C, strain CIN8, stronger effect = lower value 1 | locus YER002W, strain NOP16, stronger effect = lower value 1.01 | locus YER015W, strain faa2, stronger effect = lower value 1 | locus YER016W, strain bim1, stronger effect = lower value 1.01 | locus YER110C, stronger effect = lower value 1.01 | locus YER111C, strain swi4, stronger effect = lower value 1.02 | locus YER155C, strain BEM2 (second series), stronger effect = lower value 1.01 | locus YER155C, strain BEM2, stronger effect = lower value 1.01 | locus YER167W, strain BCK2, stronger effect = lower value 1.01 | locus YFR010W, strain ubp6, stronger effect = lower value 1.01 | locus YGL078C, strain dbp3, stronger effect = lower value 1.01 | locus YGL086W, strain mad1, stronger effect = lower value 0.982 | locus YGL167C, strain pmr1, stronger effect = lower value 1.01 | locus YGL173C, strain kem1, stronger effect = lower value 1.01 | locus YGL227W, strain vid30, stronger effect = lower value 1.01 | locus YGL240W, strain doc1, stronger effect = lower value 1.02 | locus YGL248W, strain PDE1, stronger effect = lower value 0.993 | locus YGL253W, strain hxk2, stronger effect = lower value 1.02 | locus YGR078C, strain PAC10, stronger effect = lower value 1.01 | locus YGR135W, strain pre9, stronger effect = lower value 1.05 | locus YGR229C, strain SMI1, stronger effect = lower value 0.996 | locus YGR252W, strain gcn5, stronger effect = lower value 1.07 | locus YHR013C, strain ard1, stronger effect = lower value 0.993 | locus YHR027C, strain rpn1, stronger effect = lower value 1 | locus YHR030C, strain SLT2, stronger effect = lower value 1.01 and 0.934 | locus YHR079C, strain IRE1 (second series), stronger effect = lower value 1.01 | locus YHR079C, strain IRE1, stronger effect = lower value 0.98 | locus YHR094C, strain hxt1, stronger effect = lower value 1.01 | locus YHR129C, strain ARP1, stronger effect = lower value 1.01 | locus YHR142W, strain chs7, stronger effect = lower value 1.01 | locus YHR200W, strain rpn10, stronger effect = lower value 1.01 | locus YIL066C, strain RNR3, stronger effect = lower value 1.01 | locus YIL073C, strain SPO22, stronger effect = lower value 1.07 | locus YIL125W, strain kgd1, stronger effect = lower value 0.993 | locus YIR030C, strain dcg1, stronger effect = lower value 1.01 | locus YJL092W, strain hpr5, stronger effect = lower value 1 | locus YJL095W, strain BCK1 (second series), stronger effect = lower value 1.01 | locus YJL095W, strain BCK1, stronger effect = lower value 0.993 and 0.95 | locus YJL115W, strain asf1, stronger effect = lower value 1.03 | locus YJL129C, strain trk1, stronger effect = lower value 1 | locus YJL134W, strain LCB3, stronger effect = lower value 1.01 | locus YJL154C, strain vps35, stronger effect = lower value 1.01 | locus YJL164C, strain tpk1, stronger effect = lower value 1 | locus YJL166W, strain qcr8, stronger effect = lower value 1 | locus YJL168C, strain set2, stronger effect = lower value 1.01 | locus YJL187C, strain SWE1 (second series), stronger effect = lower value 0.998 | locus YJL187C, strain SWE1, stronger effect = lower value 1 | locus YJR043C, strain POL32, stronger effect = lower value 1.01
